PubChem BioAssay (EPA / NIEHS)
Inconclusive results are not listed. Active and inactive are the calls of the source. The calls were made as follows: active = hit-call score of the fitted dose curve at least 0.9, where 1 is the maximum; inconclusive = response in the unintended direction; inactive = score below 0.9.

Experiments:
[1] = TOX21_p53_BLA_p2_viability: Viability Assessment in the Tox21 HCT-116 p53 Agonism Beta-lactamase Assay, Phase 2 (AID 2283591);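 also: actives lower the ATP signal meaning cytotoxicity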
Outline: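 Cytotoxicity readout: CellTiter-Glo ATP luminescence, 30 min at room temperature, after the beta-lactamase read. Cells were HCT116 exposed 16 h at 37C to compounds pin-transferred at 217-fold dilution from DMSO stocks.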

[2] = target: Cellular tumor antigen p53 (Homo sapiens) (UniProt P04637); test: TOX21_p53_BLA_p2_ratio: Tox21 HCT-116 p53 Agonism Beta-lactamase Assay, Ratio, Phase 2 (AID 2283592)
Outline: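 HCT116 p53-bla; 4000 cells/well; 5 h pre-incubation; cpd in DMSO, 217-fold dilution; 16 h 37C/5% CO2; CCF4-AM 2 h RT; Ex 405, Em 460/530 ratio; DMSO = baseline; positive fitting direction.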

[3] = TOX21_p53_BLA_p3_viability: Viability Assessment in the Tox21 HCT-116 p53 Agonism Beta-lactamase Assay, Phase 3 (AID 2283593);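 also: cells exposed to compound for 16 h before reading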
Outline: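 Cellular ATP was quantified by CellTiter-Glo luminescence, read after 30 min at room temperature. Beforehand, HCT116 cells (4000/well) received compound 5 h post-seeding, 217-fold diluted from DMSO, then incubated 16 h at 37C.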

[4] = TOX21_p53_BLA_p5_viability: Viability Assessment in the Tox21 HCT-116 p53 Agonism Beta-lactamase Assay, Phase 5 (AID 2283600)
Outline: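 4000 cells/well; 5 h pre-incubation; DMSO compounds pin-transferred, 217-fold dilution; 16 h, 37C/5% CO2; CCF4-AM 2 h RT; CellTiter-Glo 30 min RT; luminescence.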

[5] = target: Cellular tumor antigen p53 (Homo sapiens) (UniProt P04637); test: TOX21_p53_BLA_p4_ratio: Tox21 HCT-116 p53 Agonism Beta-lactamase Assay, Ratio, Phase 4 (AID 2283601)
Outline: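 Signal is the blue/green (460nm/530nm) ratio of cleaved versus uncleaved CCF4-AM substrate, read after 2 h substrate loading. Cells were HCT116 carrying the p53-responsive beta-lactamase reporter, dosed 16 h at 37C, 5% CO2; CellTiter-Glo measured in parallel.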

[6] = target: Thyroid hormone receptor alpha (Rattus norvegicus) + Thyroid hormone receptor beta (Rattus norvegicus) (UniProt P18113+P63059); test: TOX21_TR_LUC_GH3_Antagonist_Followup: Tox21 GH3 Thyroid Hormone Receptor Antagonism Luciferase Follow-Up Assay (AID 2283942)
Outline: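 Confirmatory qHTS, antagonist mode: T3 (1.0 nM final) + test cpd, 15 conc, 92 uM–5nM final, GH3 rat pituitary line, 24 h, 37C. Luc reporter, RLU vs DMSO.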

THRA (gene 7067) = THRA (gene 7067) (UniProt P10827); test: TOX21_TRA_COA_Antagonist_Followup_ratio: Tox21 Thyroid Hormone Receptor alpha Antagonism through Coactivator Recruitment Follow-Up Assay, Ratio (AID 2283953)
Outline: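 520:495 nm emission ratio (excitation 340 nm) reports fluorescein-SRC-2 peptide recruitment to GST-TRα LBD by TR-FRET with Tb anti-GST antibody. Values were normalized to DMSO (0%) and T3 control wells (100%); loss of signal indicated antagonism.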

THRB (gene 7068) = THRB (gene 7068) (UniProt P10828); test: TOX21_TRB_COA_Antagonist_Followup_ratio: Tox21 Thyroid Hormone Receptor beta Antagonism through Coactivator Recruitment Follow-Up Assay, Ratio (AID 2283967)
Outline: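 Test compound was incubated with 5.0 nM GST-TRβ LBD in 0.10% BSA. Then 200 nM fluorescein-SRC-2 peptide and 2 nM terbium anti-GST antibody were added. TR-FRET (520:495 nm) was measured and normalized to DMSO and T3 controls.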

[7] = target: Retinoic acid receptor RXR-alpha (Homo sapiens) (UniProt P19793); test: TOX21_TR_RXR_BLA_Antagonist_Followup_ratio: Tox21 Thyroid Hormone Receptor beta Retinoid X Receptor alpha (RXRa) Antagonism Beta-lactamase (BLA) Follow-Up Assay, Ratio (AID 2283972)
Outline: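 HEK293T RXRa-bla, 2% charcoal-stripped FBS medium, 16 h compound exposure at 37C, qHTS 11 conc x3. CCF4 FRET ratio ch2/ch1 (460:530), DMSO = baseline, loss-of-signal fit.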

[8] = TOX21_TR_RXR_BLA_Antagonist_Followup_viability: Viability Assessment in the Tox21 Thyroid Hormone Receptor beta Retinoid X Receptor alpha (RXRa) Antagonism Beta-lactamase (BLA) Follow-Up Assay (AID 2283979)
Outline: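 Follow-up compounds (11 concentrations, triplicate) were incubated 16 h at 37C/5% CO2 with HEK293T RXRa-bla cells seeded at 2,500/well in charcoal-stripped-serum medium. ATP content by CellTiter-Glo luminescence gave viability; curves fitted in both directions against DMSO.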

[9] = target: Cellular tumor antigen p53 (Homo sapiens) (UniProt P04637); test: TOX21_p53_BLA_p3_ratio: Tox21 HCT-116 p53 Agonism Beta-lactamase Assay, Ratio, Phase 3 (AID 2283596)
Outline: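 HCT116 p53-bla cells (4000/well) given compound in DMSO (217-fold dilution) after 5 h, incubated 16 h at 37C. CCF4-AM substrate 2 h at room temperature; 460/530 nm emission ratio, gain fitted against DMSO.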

[10] = TOX21_p53_BLA_p4_viability: Viability Assessment in the Tox21 HCT-116 p53 Agonism Beta-lactamase Assay, Phase 4 (AID 2283597);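 also: hits lower the luminescence signal meaning cytotoxicity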
Outline: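 Cells plated, 5 h pre-incubation; DMSO compounds pinned (217-fold dilution); 16 h, 37C/5% CO2; CCF4-AM 2 h RT; CellTiter-Glo 30 min RT; luminescence read.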

[11] = target: Cellular tumor antigen p53 (Homo sapiens) (UniProt P04637); test: TOX21_p53_BLA_p5_ratio: Tox21 HCT-116 p53 Agonism Beta-lactamase Assay, Ratio, Phase 5 (AID 2283599)
Outline: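 Beta-lactamase reporter ratio (blue 460 nm over green 530 nm, 405 nm excitation) after 2 h CCF4-AM loading, in HCT-116 cells exposed 16 h at 37 C to compounds pinned at 217-fold dilution. Increases relative to DMSO baseline scored.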

Sequence of Cellular tumor antigen p53 (Homo sapiens) (P04637 whole entry, looked up): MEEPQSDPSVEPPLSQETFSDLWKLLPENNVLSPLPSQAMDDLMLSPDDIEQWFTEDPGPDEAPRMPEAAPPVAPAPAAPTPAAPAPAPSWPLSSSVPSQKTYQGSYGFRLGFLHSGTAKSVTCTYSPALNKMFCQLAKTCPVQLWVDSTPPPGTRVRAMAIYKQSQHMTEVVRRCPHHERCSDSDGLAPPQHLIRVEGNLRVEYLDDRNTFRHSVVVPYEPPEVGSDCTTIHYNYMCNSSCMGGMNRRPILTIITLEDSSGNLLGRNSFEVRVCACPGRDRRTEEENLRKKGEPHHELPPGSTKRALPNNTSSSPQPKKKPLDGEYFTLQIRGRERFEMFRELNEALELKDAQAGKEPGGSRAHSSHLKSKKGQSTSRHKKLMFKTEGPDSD
Sequence of Retinoic acid receptor RXR-alpha (Homo sapiens) (P19793 whole entry, looked up): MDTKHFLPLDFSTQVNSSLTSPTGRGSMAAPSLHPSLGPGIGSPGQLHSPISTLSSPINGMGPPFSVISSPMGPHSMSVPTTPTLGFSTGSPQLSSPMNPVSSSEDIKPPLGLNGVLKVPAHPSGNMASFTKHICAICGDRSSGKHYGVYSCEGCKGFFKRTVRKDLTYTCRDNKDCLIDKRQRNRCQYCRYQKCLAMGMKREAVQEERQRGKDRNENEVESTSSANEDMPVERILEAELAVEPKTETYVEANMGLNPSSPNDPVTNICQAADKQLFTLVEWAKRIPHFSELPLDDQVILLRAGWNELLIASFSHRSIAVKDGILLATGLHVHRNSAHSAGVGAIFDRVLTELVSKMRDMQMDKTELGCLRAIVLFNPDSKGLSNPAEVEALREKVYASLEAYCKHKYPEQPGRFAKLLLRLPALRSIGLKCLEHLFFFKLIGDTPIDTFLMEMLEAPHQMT
Sequence of THRB (gene 7068) (P10828 whole entry, looked up, the tested form may be a part): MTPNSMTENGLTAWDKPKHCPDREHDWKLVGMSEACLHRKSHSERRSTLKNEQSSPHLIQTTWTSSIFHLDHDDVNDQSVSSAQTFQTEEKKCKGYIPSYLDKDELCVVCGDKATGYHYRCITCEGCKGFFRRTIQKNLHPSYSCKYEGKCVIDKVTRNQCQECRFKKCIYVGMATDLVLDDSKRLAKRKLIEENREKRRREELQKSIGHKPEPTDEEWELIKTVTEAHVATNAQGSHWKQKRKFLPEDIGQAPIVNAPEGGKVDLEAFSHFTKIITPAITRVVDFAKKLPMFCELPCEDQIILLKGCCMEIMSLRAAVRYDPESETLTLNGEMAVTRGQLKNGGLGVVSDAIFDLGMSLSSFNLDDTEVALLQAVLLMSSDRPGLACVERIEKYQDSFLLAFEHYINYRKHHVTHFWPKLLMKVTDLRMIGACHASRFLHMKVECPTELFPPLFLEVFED
Sequence of THRA (gene 7067) (P10827 whole entry, looked up, the tested form may be a part): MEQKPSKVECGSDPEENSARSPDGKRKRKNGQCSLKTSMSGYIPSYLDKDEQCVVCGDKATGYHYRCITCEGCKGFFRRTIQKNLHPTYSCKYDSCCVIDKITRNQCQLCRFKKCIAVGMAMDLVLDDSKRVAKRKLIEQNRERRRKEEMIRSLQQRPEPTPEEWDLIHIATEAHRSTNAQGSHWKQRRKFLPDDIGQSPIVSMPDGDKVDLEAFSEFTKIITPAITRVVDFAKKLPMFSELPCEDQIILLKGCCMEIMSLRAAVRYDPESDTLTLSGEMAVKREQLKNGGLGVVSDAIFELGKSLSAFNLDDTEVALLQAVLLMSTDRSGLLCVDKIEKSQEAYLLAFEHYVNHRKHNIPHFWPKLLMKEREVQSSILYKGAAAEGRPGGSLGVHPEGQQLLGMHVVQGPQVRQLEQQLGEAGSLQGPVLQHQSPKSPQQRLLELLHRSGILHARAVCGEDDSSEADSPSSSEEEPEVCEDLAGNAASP

CCC(COC(=O)c1cc(OC)c(OC)c(OC)c1)(c1ccccc1)N(C)C (stereo not given)
outcome [1]: inactive
outcome [2]: inactive
outcome [3]: inactive
outcome [4]: inactive
outcome [5]: inactive
outcome [6]: inactive
outcome (THRA (gene 7067)): inactive
outcome (THRB (gene 7068)): inactive
outcome [7]: inactive
outcome [8]: inactive

C=CCSSCC=C
outcome [1]: inactive
outcome [2]: inactive
AC50 [9]: 57.5 µM (active)
outcome [10]: inactive

O=NN1CCNCC1
outcome [1]: inactive
outcome [2]: inactive
outcome [9]: inactive
outcome [10]: inactive
outcome [4]: inactive

ClC=C(Cl)Cl
outcome [1]: inactive
outcome [2]: inactive
outcome [9]: inactive
outcome [10]: inactive
outcome [11]: inactive
outcome [5]: inactive

O=C1CN=C(c2ccccc2)c2cc(Cl)ccc2N1
outcome [1]: inactive
outcome [2]: inactive
outcome [9]: inactive
outcome [10]: inactive

CCN(C)N=O
outcome [1]: inactive
outcome [2]: inactive
outcome [9]: inactive
outcome [10]: inactive
outcome [11]: inactive
outcome [5]: inactive

COC1=CC(=O)O[C@@H](/C=C/c2ccc3c(c2)OCO3)C1
outcome [1]: inactive
outcome [2]: inactive
outcome [9]: inactive
outcome [10]: inactive
outcome [11]: inactive
outcome [4]: inactive
outcome [5]: inactive
outcome [6]: inactive
outcome (THRB (gene 7068)): inactive
outcome [7]: inactive
outcome [8]: inactive

Cc1nnc2n1-c1sc(Br)cc1C(c1ccccc1Cl)=NC2
outcome [1]: inactive
outcome [2]: inactive
outcome [9]: inactive
outcome [10]: inactive
outcome [11]: inactive
outcome [4]: inactive
outcome [5]: inactive

C=CC(=O)OCC(C)C
outcome [1]: inactive
outcome [2]: inactive
outcome [3]: inactive
outcome [4]: inactive
outcome [5]: inactive

CCCC(C)(COC(N)=O)COC(N)=O
outcome [1]: inactive
outcome [2]: inactive
outcome [9]: inactive
outcome [10]: inactive
outcome [11]: inactive
outcome [4]: inactive
outcome [5]: inactive

CCC/C=C/C=C/C(=O)O[C@H]1/C(=C/C(=O)OC)C[C@H]2C[C@H]([C@@H](C)O)OC(=O)C[C@H](O)C[C@@H]3C[C@H](OC(C)=O)C(C)(C)[C@](O)(C[C@@H]4C/C(=C/C(=O)OC)C[C@H](/C=C/C(C)(C)[C@]1(O)O2)O4)O3
outcome [1]: inactive
outcome [2]: inactive
outcome [9]: inactive
outcome [10]: inactive
outcome [11]: inactive
outcome [5]: inactive

C[C@]12CC[C@H](O)C[C@H]1CC[C@@H]1[C@@H]2CC[C@]2(C)[C@@H](c3ccc(=O)oc3)C[C@H]3O[C@]132
AC50 [1]: 0.859 µM (active)
outcome [2]: inactive
outcome [9]: inactive
AC50 [10]: 1.23 µM (active)
outcome [11]: inactive
AC50 [4]: 1.04 µM (active)

c1ccc(OCC2CO2)cc1 (stereo not given)
outcome [1]: inactive
outcome [2]: inactive
outcome [9]: inactive
outcome [10]: inactive
outcome [4]: inactive

COC(C)(C)C
outcome [1]: inactive
outcome [2]: inactive
outcome [9]: inactive
outcome [10]: inactive
outcome [11]: inactive
outcome [4]: inactive
outcome [5]: inactive

O=C(CCl)c1ccc(Oc2ccc(C(=O)CCl)cc2)cc1
outcome [1]: inactive
AC50 [2]: 43.4 µM (active)
outcome [9]: inactive
outcome [10]: inactive
outcome [11]: inactive
AC50 [5]: 41.9 µM (active)

C[C@H]1[C@@H]2Cc3ccc(O)cc3[C@@]1(C)CCN2C
outcome [1]: inactive
outcome [2]: inactive
outcome [9]: inactive
outcome [11]: inactive
outcome [4]: inactive
outcome [5]: inactive

CCC1(c2ccccc2)C(=O)NC(=O)N(C)C1=O (stereo not given)
outcome [1]: inactive
outcome [2]: inactive
outcome [9]: inactive
outcome [4]: inactive

CC(=O)C1CCOC1=O (stereo not given)
outcome [1]: inactive
outcome [2]: inactive
outcome [9]: inactive
outcome [11]: inactive
outcome [4]: inactive
outcome [5]: inactive

CN1CCN(C(=O)O[C@H]2c3nccnc3C(=O)N2c2ccc(Cl)cn2)CC1
outcome [1]: inactive
outcome [2]: inactive
outcome [9]: inactive
outcome [10]: inactive
outcome [4]: inactive
outcome [5]: inactive

CNP(=O)(OC)Oc1ccc(C(C)(C)C)cc1Cl (stereo not given)
outcome [1]: inactive
outcome [2]: inactive
outcome [9]: inactive
outcome [11]: inactive
outcome [4]: inactive
outcome [5]: inactive

CNC(=O)Oc1cc(C)c(N(C)C)c(C)c1
outcome [1]: inactive
outcome [2]: inactive
outcome [9]: inactive
outcome [11]: inactive
outcome [5]: inactive

C=CCOC(C)=O
outcome [1]: inactive
outcome [2]: inactive
outcome [9]: inactive
outcome [11]: inactive
outcome [4]: inactive
outcome [5]: inactive

CC[C@@H](CO)NC(=O)[C@@H]1C=C2c3cccc4[nH]cc(c34)C[C@H]2N(C)C1
outcome [1]: inactive
outcome [2]: inactive
outcome [9]: inactive
outcome [10]: inactive
outcome [4]: inactive
outcome [5]: inactive

C=CCN(C1=NCCN1)c1c(Cl)cccc1Cl
outcome [1]: inactive
outcome [2]: inactive
outcome [9]: inactive
outcome [11]: inactive

NP(N)(=O)NC(=O)c1ccc(F)cc1
outcome [1]: inactive
outcome [2]: inactive
outcome [10]: inactive
outcome [11]: inactive
outcome [4]: inactive

O=C1CCCCC1CN1CCCCC1 (stereo not given)
outcome [1]: inactive
outcome [2]: inactive
outcome [9]: inactive
outcome [10]: inactive
outcome [5]: inactive

CCCCC/C=C\C/C=C\C/C=C\C/C=C\CCCC(=O)NCC(=O)O
outcome [1]: inactive
outcome [2]: inactive
outcome [10]: inactive
outcome [11]: inactive
outcome [4]: inactive
outcome [5]: inactive

C=CCC1([C@@H](C)CCC)C(=O)NC(=O)NC1=O
outcome [1]: inactive
outcome [2]: inactive
outcome [10]: inactive
outcome [11]: inactive
outcome [4]: inactive

[2H]C([2H])([2H])[C@H](N)Cc1ccccc1
outcome [1]: inactive
outcome [2]: inactive
outcome [9]: inactive
outcome [4]: inactive

NCCOS(=O)(=O)O
outcome [1]: inactive
outcome [2]: inactive
outcome [9]: inactive
outcome [11]: inactive
outcome [4]: inactive
outcome [5]: inactive
